Source: PubChem BioAssay (Tox21)
Results filed as inconclusive are left out. Where a call stands in place of a potency, no number is given. Active and inactive are the calls of the source. The call rests on the fitted dose curve; in most records, active means well fitted cell-killing curve with a large enough effect in the repeat runs; inconclusive means weak or mixed curves, or effect the other way; inactive means flat fitted curve, though single readings scatter.

How the values were obtained:
[1] = cAMP Responsive Elements (CRE) small molecule antagonists, cell-based qHTS assay: qHTS cell viability counter screen (AID 2060913); further: nearly all actives have a fitted effect of over 40% in size
Outline: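 Cytotoxicity counter screen multiplexed with the CRE-bla antagonist read: HEK293T cells in DMEM with dialyzed FBS and 25 mM HEPES were treated 3 hrs under 0.25 uM final NKH477, then viability measured by CellTiter-Glo luminescence.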

[2] = cAMP Responsive Elements (CRE) small molecule agonists, cell-based qHTS assay: qHTS cell viability counter screen (AID 2060914);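 further: viability read after 3 h of compound exposure; nearly all actives have a fitted effect of over 50% in size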
Outline: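 CRE-bla HEK 293T cells, plated 18 h at 37 °C, were exposed to compounds for 3 h at 37 °C/5% CO2. Viability was then measured in the same wells by CellTiter-Glo luminescence after 30 min at room temperature.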

| Structure (SMILES) | Potency [1] | Potency [2] |
| --- | --- | --- |
| CC1(C)C(=O)N(Br)C(=O)N1Br | inactive | inactive |
| C=CC(C)(CCC=C(C)C)OC(=O)c1ccccc1 (stereo unspecified) | inactive | inactive |
| O=C1CCCCC1C1CCCCC1 (stereo unspecified) | inactive | inactive |
